According to PubChem BioAssay (NCATS):
Inconclusive results are not listed. A call without a number means that no potency is given here. Values without a mark were called inactive. Active and inactive are the calls of the source. Calls come from the whole dose curve; as a rule, active = well fitted curve in the direction sought with a large enough effect; inconclusive = small, poorly fitted or top-dose-only effect, or another doubt; inactive = no such curve, though single readings can be large; an effect the other way counts as inactive or inconclusive.

What was measured:
[1] = tested on: CAOV3; assay: Primary qHTS to identify gynecologic anti-cancer compounds using libraries of approved drugs and bioactive compounds (AID 1345084); conditions: Gynecologic cancer cell panel viability, ATPlite luminescence, 48 h; series mostly up to 57.5 µM; note: nearly all actives have a fitted effect of over 55% in size; note: potency is the fitted concentration of half-maximal effect
Method in brief: (§1)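 Measured: luminescence after ATPlite addition (15 min, RT). Exposure: 48 h, 37 C, 5% CO2.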

[2] = tested on: CASKI; assay: as above; conditions: Gynecologic cancer cell panel viability, ATPlite luminescence, 48 h; series mostly up to 57.5 µM
Method in brief: as §1

[3] = tested on: HeLa; assay: as above; conditions: Gynecologic cancer cell panel viability, ATPlite luminescence, 48 h; series mostly up to 57.5 µM
Method in brief: as §1

[4] = tested on: Hek293T; assay: as above; conditions: Gynecologic cancer cell panel viability, ATPlite luminescence, 48 h, control line for the selectivity index; series mostly up to 57.5 µM
Method in brief: as §1

[5] = tested on: JEG-3; assay: as above; conditions: Gynecologic cancer cell panel viability, ATPlite luminescence, 48 h; series mostly up to 57.5 µM
Method in brief: as §1

[6] = tested on: OV90; assay: as above; conditions: Gynecologic cancer cell panel viability, ATPlite luminescence, 48 h; series mostly up to 57.5 µM
Method in brief: as §1

[7] = tested on: PA-1; assay: as above; conditions: Gynecologic cancer cell panel viability, ATPlite luminescence, 48 h; series mostly up to 57.5 µM
Method in brief: as §1

[8] = tested on: Tov-21-G; assay: as above; conditions: Gynecologic cancer cell panel viability, ATPlite luminescence, 48 h; series mostly up to 57.5 µM
Method in brief: as §1

[9] = tested on: Tov112D; assay: as above; conditions: Gynecologic cancer cell panel viability, ATPlite luminescence, 48 h; series mostly up to 57.5 µM
Method in brief: as §1

[10] = tested on: Es-2; assay: as above; conditions: Gynecologic cancer cell panel viability, ATPlite luminescence, 48 h; series mostly up to 57.5 µM
Method in brief: as §1

[11] = tested on: SKOV3; assay: as above; conditions: Gynecologic cancer cell panel viability, ATPlite luminescence, 48 h; series mostly up to 57.5 µM
Method in brief: as §1

[12] = qHTS assay to identify inhibitors of the type 1 interferon - major histocompatibility complex class I in skeletal muscle: Counter screen cell viability and HiBit confirmation (AID 1347412); conditions: iHSKM muscle cells + IFN-b, HiBiT or CellTiter-Glo, 24 h; Viability; at 45.9 µM (top of the series); note: nearly all actives have a fitted effect of over 60% in size
Method in brief: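 After 24 h with human IFN-beta (4 ng/ml) and compound titrations (top 46 uM final, 1:3, 12 points), HLA-B HiBit myoblasts were lysed for either Nano-Glo HiBiT luminescence or CellTiter Glo viability on paired plates.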

CC(=O)NC(C)c1cnc(-c2cnc(Oc3ccc(OC(C)C)cc3)s2)s1 (stereo not given)
Potency [1]: inactive
Potency [2]: inactive
Potency [3]: inactive
Potency [4]: inactive
Potency [5]: inactive
Potency [6]: inactive
Potency [7]: inactive
Potency [8]: inactive
Potency [9]: inactive

COc1cc(/C=C2\CCCN([C@@H](C)c3ccc(F)cc3)C2=O)ccc1-n1cnc(C)c1
Potency [1]: inactive
Potency [2]: inactive
Potency [3]: inactive
Potency [5]: inactive
Potency [6]: inactive
Potency [8]: inactive
Potency [9]: inactive

Cc1c[nH]c2ncnc(N3CCC(CN)(C(=O)Nc4cccc(OC(=O)N(C)C)c4)CC3)c12
Potency [1]: inactive
Potency [2]: inactive
Potency [10]: inactive
Potency [3]: inactive
Potency [5]: inactive
Potency [6]: 11.2 µM (active)
Potency [7]: inactive
Potency [11]: 22.4 µM (active)
Potency [9]: inactive

OC1C=C2C3CN(Cc4cc5c(cc43)OCO5)C2CC1O (stereo not given)
Potency [1]: inactive
Potency [2]: inactive
Potency [10]: 25.1 µM (active)
Potency [4]: 8.91 µM (active)
Potency [5]: inactive
Potency [7]: 14.1 µM (active)

O=c1[nH]c([C@@H]2CCCN2)nc2c1oc1ccc(Cl)cc12
Potency [1]: inactive
Potency [2]: inactive
Potency [10]: inactive
Potency [4]: inactive
Potency [5]: inactive
Potency [6]: inactive
Potency [7]: inactive
Potency [11]: inactive
Potency [8]: inactive
Potency [9]: inactive

Cc1cc(-c2cnc(N)c3c(-c4ccc5scnc5c4)csc23)n(C)n1
Potency [1]: inactive
Potency [2]: inactive
Potency [10]: inactive
Potency [3]: inactive
Potency [4]: inactive
Potency [5]: inactive
Potency [7]: inactive
Potency [9]: inactive

CC(=O)NC(C(=O)O[C@H]1CCC(C)(C)[C@@H]2CC=C3C(=O)OCC3(O)[C@@]12C)C(C)C (stereo not given in full)
Potency [1]: inactive
Potency [2]: inactive
Potency [10]: inactive
Potency [3]: inactive
Potency [4]: inactive
Potency [5]: inactive
Potency [8]: inactive
Potency [9]: inactive

N#Cc1ccc(COc2ccc(-c3cccc4nc(NC(=O)C5CC5)nn34)cc2)cn1
Potency [1]: 22.4 µM (active)
Potency [2]: inactive
Potency [10]: inactive
Potency [3]: inactive
Potency [4]: inactive
Potency [5]: inactive
Potency [6]: inactive
Potency [7]: inactive
Potency [8]: inactive

C[C@@H]1O[C@@H](O[C@H]2[C@H](OC(=O)[C@]34CCC(C)(C)C[C@H]3C3=CCC5[C@@]6(C)C[C@H](O)[C@H](O[C@@H]7O[C@H](CO)[C@@H](O)[C@H](O)[C@H]7O)[C@](CO)(C(=O)O)C6CC[C@@]5(C)[C@]3(C)C[C@H]4O)OC[C@H](O)[C@@H]2O)[C@H](O)[C@H](O)[C@H]1O[C@@H]1OC[C@@H](O)[C@H](O[C@@H]2OC[C@](O)(CO)[C@H]2O)[C@H]1O (stereo not given in full)
activity change, negative = cytotoxicity [1]: -2.46% [at 6.55 µM]
activity change, negative = cytotoxicity [2]: -28.8% [at 6.55 µM]
Potency [10]: 2.82 µM (active)
activity change, negative = cytotoxicity [6]: -28.6% [at 6.55 µM]
Potency [9]: 1.41 µM (active)

CCc1c[nH]c2ncnc(N3CC[C@](N)(CNC(=O)c4ccc(F)cc4F)C3)c12
Potency [1]: inactive
Potency [2]: inactive
Potency [10]: inactive
Potency [3]: inactive
Potency [4]: 1.41 µM (active)
Potency [5]: inactive
Potency [8]: 1 µM (active)
Potency [9]: inactive

CNC1CN(c2ccc3c(=O)c(C(=O)O)cn(-c4nccs4)c3n2)CC1OC (stereo not given)
activity change, negative = cytotoxicity [1]: -13% [at 11.6 µM]
activity change, negative = cytotoxicity [2]: -25.3% [at 11.6 µM]
activity change, negative = cytotoxicity [3]: -22.6% [at 11.6 µM]
activity change, negative = cytotoxicity [5]: -9.7% [at 11.6 µM]
activity change, negative = cytotoxicity [6]: -6.73% [at 11.6 µM]
Potency [7]: 1.41 µM (active)

C[C@H](Nc1ncnc2nc[nH]c12)c1cc2cccc(Cl)c2c(=O)n1-c1ccccc1
Potency [1]: inactive
Potency [10]: inactive
Potency [3]: inactive
Potency [5]: inactive
Potency [6]: inactive
Potency [9]: inactive
activity change, negative = inhibition [12]: -19.3%

CC(C)C[C@@H]1NC(=O)[C@@H]2C[C@@]34C[C@@H]5[C@@]6(C)CCCC(C)(C)C6CC[C@@]5(C)N(c5ccccc53)[C@H]4N2C1=O (stereo not given in full)
Potency [1]: inactive
Potency [3]: inactive
Potency [8]: inactive
Potency [9]: inactive

C/C=C/C=C/C=C/C(=O)O[C@@H]1C=C2COC(=O)[C@]2(O)[C@@]2(C)CCCC(C)(C)[C@H]12
Potency [1]: inactive
Potency [10]: inactive
Potency [3]: inactive
Potency [4]: inactive
Potency [5]: inactive
Potency [6]: inactive
Potency [7]: inactive
Potency [8]: inactive
Potency [9]: inactive

COc1cc2c(NC3CCN(C(C)C)CC3)nc(N3CCC(F)(F)CC3)nc2cc1OCCCN1CCCC1
Potency [1]: 8.91 µM (active)
Potency [2]: 31.6 µM (active)
Potency [5]: 22.4 µM (active)
Potency [6]: 11.2 µM (active)
Potency [7]: 22.4 µM (active)

COc1cc(Br)c(S(=O)(=O)Nc2ccc(Cl)c(O[C@@H]3CCN(C)C3)c2)cc1OC
Potency [1]: inactive
Potency [10]: inactive
Potency [3]: inactive
Potency [5]: inactive
Potency [9]: inactive

CC(C)S(=O)(=O)NC[C@H](C)c1ccc(-c2ccc(CCNS(C)(=O)=O)cc2)cc1
Potency [1]: inactive
Potency [10]: inactive
Potency [3]: inactive
Potency [4]: 8.91 µM (active)
Potency [5]: inactive
Potency [7]: inactive
Potency [11]: 17.8 µM (active)
Potency [8]: inactive

FC(F)(F)c1ccc(/C=C/c2nc(COc3ccc(CCCCn4ccnn4)cc3)co2)cc1
Potency [1]: inactive
Potency [3]: inactive
Potency [4]: inactive
Potency [8]: inactive
Potency [9]: inactive

COc1cc(O)c2c(c1)/C=C/C[C@H](O)[C@H](O)C(=O)/C=C\C[C@H](C)OC2=O
Potency [1]: 22.4 µM (active)
Potency [10]: 15.8 µM (active)
Potency [4]: 15.8 µM (active)
Potency [5]: inactive
Potency [7]: 14.1 µM (active)
Potency [8]: 17.8 µM (active)

Cc1csc2c(N[C@@H](C)CN3CCN(S(=O)(=O)c4ccc(Cl)c(Cl)c4)CC3)ncnc12
Potency [1]: inactive
Potency [3]: inactive
Potency [5]: inactive
Potency [7]: inactive
Potency [8]: inactive
Potency [9]: inactive
